Rows were chosen to be rich in hits. Some 2.9% of all compounds tested hit in one or more screens of this group.
ZTA counter: blocks Epstein-Barr virus ZTA, an EBNA-1 counter-screen | P03206 | ZTA-DNA binding, fluorescence polarization | inhibition, % at 11 µM | hit rate 0.15% among 320,000; in the data active = inhibition above about 33%
Target sequence (P03206 whole entry, looked up): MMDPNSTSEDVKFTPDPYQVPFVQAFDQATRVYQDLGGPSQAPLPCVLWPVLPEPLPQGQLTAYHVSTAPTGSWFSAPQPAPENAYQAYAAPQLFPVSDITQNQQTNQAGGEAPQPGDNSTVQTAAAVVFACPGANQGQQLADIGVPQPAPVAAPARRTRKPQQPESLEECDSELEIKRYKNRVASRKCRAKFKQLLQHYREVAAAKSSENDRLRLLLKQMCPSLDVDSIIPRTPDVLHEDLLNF
PAFAH2 inh: inhibitors of human PAFAH2; Q99487; recombinant PAFAH2, FP-rhodamine activity probe, fluorescence polarization; inhibition, % at 3.39 µM; hit rate 0.99% among 340,000; AID 492956;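 active = inhibition above the mean over all tested compounds plus 3 SD, cut at about 30% in these data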;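 also: inhibitors block probe labeling of enzyme so polarization drops; 0% = enzyme with DMSO and 100% = wells lacking PAFAH2 protein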
PAFAH1B2 inh: PAFAH1B2 (human) inhibition | P68402 | recombinant PAFAH1B2, FP-rhodamine activity probe, fluorescence polarization | inhibition, % at 3.39 µM | hit rate 1.2% among 340,000 | AID 492953;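 active = inhibition above the mean of all tested compounds plus 3 SD, cut at about 24% in these data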;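 also: 0% = enzyme with DMSO and 100% = wells lacking PAFAH1B2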
rCAG RNA binder: molecules binding r(CAG) RNA repeats. r(CAG) RNA repeat, TO-PRO-1 dye displacement fluorescence. inhibition, % at 3 µM. hit rate 1.3% among 370,000;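 active = inhibition above the plate cutoff, the mean of all test compounds on that plate plus 3 SD, cut at about 35% in these data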;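 also: 0% = DMSO alone and 100% = 100 µM mitoxantrone as full dye displacement; higher means more dye released from RNA so lower well fluorescence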
EBNA-1 inhibitor: blocks EBNA-1 binding to DNA; EBNA-1 DNA binding, fluorescence polarization; inhibition, % at 14.8 µM; hit rate 0.34% among 300,000; in the data active = inhibition above about 28%
PAFAH1B3 FP inh: blocks human PAF acetylhydrolase 1B catalytic subunit 3; hit rate 0.28% among 340,000; recombinant PAFAH1B3, FP-rhodamine probe, fluorescence polarization; AID 492972; inhibition, % at 3.39 µM; Q15102;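 active = inhibition above the screen-wide average of all tested compounds plus 3 SD, cut at about 25% in these data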;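 also: 0% = enzyme with DMSO only and 100% = wells lacking PAFAH1B3 protein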
Target sequence (Q15102 whole entry, looked up): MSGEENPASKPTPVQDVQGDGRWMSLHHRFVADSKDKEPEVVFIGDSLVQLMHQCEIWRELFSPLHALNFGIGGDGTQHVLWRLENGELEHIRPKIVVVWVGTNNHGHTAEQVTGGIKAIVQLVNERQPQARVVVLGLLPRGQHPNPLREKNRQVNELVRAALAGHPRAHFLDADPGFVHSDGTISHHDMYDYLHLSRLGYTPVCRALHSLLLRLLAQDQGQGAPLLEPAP
rCAG binder conf: r(CAG) RNA repeat binding, confirmation; inhibition, % at 3 µM; shares compounds with rCAG RNA binder; TO-PRO-1 dye displacement fluorescence; hit rate 70% among 4,300; AID 652065;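 active = inhibition above a per-plate cutoff, the mean inhibition of sample wells plus 3 SD, cut at about 35% in these data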;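 also: loss of TO-PRO-1 fluorescence as compound displaces dye from 1x1 AA loop RNA; 0% = DMSO only wells and 100% = 100 µM mitoxantrone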
dCAG dye counter: counter-screen for rCAG RNA binders: DNA CAG dye complex inhibitors; shares compounds with rCAG RNA binder; d(CAG) DNA oligo TO-PRO-1 dye displacement, fluorescence; inhibition, % at 3 µM; hit rate 94% among 4,300; AID 652068;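 active = inhibition above its plate's cutoff, the mean test-well inhibition plus 3 SD, cut at about 4.8% in these data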;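 also: 0% = DNA dye mix with DMSO and 100% = 100 µM mitoxantrone; hits displace the dye from DNA and so lower well fluorescence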
Numbers without * were called inactive; · = no result given.

SMILES	ZTA counter	PAFAH2 inh	PAFAH1B2 inh	rCAG RNA binder	EBNA-1 inhibitor	PAFAH1B3 FP inh	rCAG binder conf	dCAG dye counter
O=C1NC(=O)N(Cc2ccco2)C(=O)/C1=C\c1cccn1CCOc1ccc(Cl)cc1	16	7	35*	35*	-1	-3	11	7.6*
O=C(N/N=C/c1c(O)n(CCc2ccccc2)c(=O)[nH]c1=O)c1ccccc1O	-8	4	9	87*	-13	13	65*	25*
CCOC(=O)c1[nH]c2ccc(OC)cc2c1C(SCC(=O)O)c1ccc(C(F)(F)F)cc1 (centres undefined)	3	9	8	56*	3	6	51*	14*
Cc1cc(O)c2c(c1)C(=O)C13C(=C2O)C(=O)[C@H]2[C@@H](O)[C@@H]1[C@H]1[C@H](O)[C@@H]3C(=O)C3=C(O)c4c(O)cc(C)cc4C(=O)C312 (some centres undefined)	-20	5	4	·	-13	14	·	·
O=c1[nH]c(=O)n(Cc2ccc(F)cc2)c(O)c1C=NCCN1CCCCC1	5	2	10	1	1	5	·	·
CN(c1ccccc1)P(=O)(N1CC1)N1CC1	·	7	2	3	·	3	·	·
CC(C)c1ccc(N2C(=O)NC(=O)/C(=C\c3cnc(-c4ccccc4)nc3)C2=O)cc1	1	0	1	31	-8	1	·	·
C=CCN1C(=O)NC(=O)/C(=C\c2ccc(-c3ccccc3[N+](=O)[O-])o2)C1=O	2	22	4	14	4	7	·	·
Cc1cccc(OCCn2cccc2/C=C2/C(=O)NC(=O)N(Cc3ccco3)C2=O)c1	9	·	·	35*	9	·	11	7.7*
CCN1C(=O)C(=C/C=C/c2ccco2)C(=O)N(CC)C1=S	5	-58	-42	56*	7	-88	49*	17*
O=c1nc(/C=C/c2ccc(Cl)cc2Cl)cc(C(F)(F)F)[nH]1	·	6	5	49*	·	6	38*	10*
Cc1cc(Br)ccc1N1C(=O)CC(=O)NC1=O	1	-1	4	40*	4	2	4	3
COc1ccc(CN2C(=O)CC(=O)NC2=S)cc1	11	-3	-1	38*	18	-1	11	4
CC(C)Sc1nnc(OC(=O)N(C)C)n1-c1ccccc1	-21	3	6	-4	-12	4	·	·
O=C1C2CC(CN3CCCCC23)C2CCCCN12 (centres undefined)	·	·	·	1	·	·	·	·
COc1ccc(CN2C(=O)NC(=O)/C(=C\c3cc(OC)c(OC)c(OC)c3)C2=O)cc1	1	-7	5	21	-4	7	·	·
O=C1NC(=O)N(Cc2ccccc2)C(=O)/C1=C/C=C/c1ccco1	11	20	0	45*	9	4	17	8.5*
CC(=O)N1c2ccccc2C(c2ccccc2)=NCC1C(=O)NCc1ccccc1 (centres undefined)	·	·	·	3	·	·	·	·
CC(=O)c1c(O)n(-c2cccc(Cl)c2)c(=O)[nH]c1=O (tested in a mixture with another compound)	-2	3	7	3	1	0	·	·
CC(C)N1C(=O)/C(=C/C=C/c2ccco2)C(=O)N(Cc2ccco2)C1=O	8	22	3	45*	5	-1	22	11*
COc1ccc(Cn2c(O)c(/C=N/NC(=O)c3ccncc3)c(=O)[nH]c2=O)cc1	-7	7	10	24	-5	10	·	·
CCOc1cccc(N2C(=O)/C(=C/c3ccco3)C(=O)NC2=S)c1	8	22	1	69*	11	-1	68*	35*
Cc1cc(C)c(NC2=NCCS2)cc1C	·	·	·	1	·	·	·	·
CC(C)(C)C(=O)N1Cc2ccccc2-n2nncc2C1	·	11	2	4	·	-1	·	·
Cc1ccc(/C=C2\C(=O)NC(=S)N(c3ccccc3F)C2=O)s1	8	-2	-27	35*	0	-67	16	8.2*
SMILES	ZTA counter	PAFAH2 inh	PAFAH1B2 inh	rCAG RNA binder	EBNA-1 inhibitor	PAFAH1B3 FP inh	rCAG binder conf	dCAG dye counter
O=C1NC(=O)N(c2cccc(Cl)c2)C(=O)/C1=C\c1ccc(Sc2nc3ccccc3[nH]2)o1	21	-27	-37	72*	4	-48	50*	22*
O=C(N/N=C/c1c(O)n(Cc2ccc(F)cc2)c(=O)[nH]c1=O)c1ccccc1O	0	11	35*	85*	2	19	67*	26*
COc1ccc(Cn2c(O)c(/C=N/NC(=O)c3ccccc3O)c(=O)[nH]c2=O)cc1	5	18	23	91*	8	20	76*	37*
COC1C(C)OC(OC2CC(C)(O)Cc3cc4c(c(O)c32)C(=O)c2c(O)cc3c(c2C4=O)OC2OC3(C)C(O)C(N(C)C)C2O)C(OC)C1(C)OC (centres undefined)	·	-9	1	-43	·	-22	·	·
CCOC(=O)CNC(=O)N1Cc2cc(Br)ccc2-n2nncc2C1	·	·	·	2	·	·	·	·
COc1ccc(CN2C(=O)NC(=O)/C(=C/c3ccc([N+](=O)[O-])s3)C2=O)cc1	7	63*	33*	94*	7	46*	94*	72*
O=C(NCP(=O)(Oc1ccccc1)Oc1ccccc1)OCc1ccccc1	·	·	·	69*	·	·	2	-1
C#C[C@@]1(O)CCC2C3CCC4=C/C(=N/OCC(=O)NC(C(=O)NC(CC(C)C)C(=O)O)C(C)C)CC[C@]4(C)C3CC[C@@]21C (some centres undefined)	·	2	6	12	·	6	·	·
CC(C)(C#CC(=O)O)OOC(c1ccccc1)(c1ccccc1)c1ccccc1	2	5	9	53*	21	14	57*	20*
O=[N+]([O-])c1cccc(O)c1	-11	4	3	1	·	3	·	·
O=[N+]([O-])c1cc(S(=O)(=O)c2ccc(O)c([N+](=O)[O-])c2)ccc1O	-2	39*	14	38*	0	29*	22	7.7*
CC[C@H](C(N)=O)N1CCCC1=O	·	·	·	1	·	·	·	·
COc1ccc(CN2C(=O)NC(=O)/C(=C\c3ccco3)C2=O)cc1	-9	16	3	43*	-22	5	31	12*
O=C1NC(=O)N(Cc2ccc(F)cc2)C(=O)/C1=C\c1ccc([N+](=O)[O-])s1	3	56*	34*	93*	-8	22	79*	40*
Cc1ccc(/C=C2\C(=O)NC(=S)N(c3ccc(F)cc3)C2=O)s1	14	20	9	28	-1	-2	·	·
O=c1[nH]c(=S)[nH]c(O)c1N=Nc1ccc(S(=O)(=O)N2CCc3ccccc32)cc1	-24	17	18	64*	-7	7	49*	19*
